# In publication PMC4336329 (PLoS ONE, 2015):
# Among all 310,000 compounds or so, about 2,200 (0.71%) showed an effect of 50% or more. Effects have a minus sign here. The list comes from a sample in which strong results are over-represented; it also holds similar structures and randomly drawn compounds.
# Target: human ether-à-go-go-related gene (hERG) potassium channel (human, UniProt Q12809)
# Experiment: primary screen, population patch clamp on CHO cells stably expressing hERG; higher = less effect of the substance
# Sequence of human ether-à-go-go-related gene (hERG) potassium channel (Q12809 whole entry, looked up): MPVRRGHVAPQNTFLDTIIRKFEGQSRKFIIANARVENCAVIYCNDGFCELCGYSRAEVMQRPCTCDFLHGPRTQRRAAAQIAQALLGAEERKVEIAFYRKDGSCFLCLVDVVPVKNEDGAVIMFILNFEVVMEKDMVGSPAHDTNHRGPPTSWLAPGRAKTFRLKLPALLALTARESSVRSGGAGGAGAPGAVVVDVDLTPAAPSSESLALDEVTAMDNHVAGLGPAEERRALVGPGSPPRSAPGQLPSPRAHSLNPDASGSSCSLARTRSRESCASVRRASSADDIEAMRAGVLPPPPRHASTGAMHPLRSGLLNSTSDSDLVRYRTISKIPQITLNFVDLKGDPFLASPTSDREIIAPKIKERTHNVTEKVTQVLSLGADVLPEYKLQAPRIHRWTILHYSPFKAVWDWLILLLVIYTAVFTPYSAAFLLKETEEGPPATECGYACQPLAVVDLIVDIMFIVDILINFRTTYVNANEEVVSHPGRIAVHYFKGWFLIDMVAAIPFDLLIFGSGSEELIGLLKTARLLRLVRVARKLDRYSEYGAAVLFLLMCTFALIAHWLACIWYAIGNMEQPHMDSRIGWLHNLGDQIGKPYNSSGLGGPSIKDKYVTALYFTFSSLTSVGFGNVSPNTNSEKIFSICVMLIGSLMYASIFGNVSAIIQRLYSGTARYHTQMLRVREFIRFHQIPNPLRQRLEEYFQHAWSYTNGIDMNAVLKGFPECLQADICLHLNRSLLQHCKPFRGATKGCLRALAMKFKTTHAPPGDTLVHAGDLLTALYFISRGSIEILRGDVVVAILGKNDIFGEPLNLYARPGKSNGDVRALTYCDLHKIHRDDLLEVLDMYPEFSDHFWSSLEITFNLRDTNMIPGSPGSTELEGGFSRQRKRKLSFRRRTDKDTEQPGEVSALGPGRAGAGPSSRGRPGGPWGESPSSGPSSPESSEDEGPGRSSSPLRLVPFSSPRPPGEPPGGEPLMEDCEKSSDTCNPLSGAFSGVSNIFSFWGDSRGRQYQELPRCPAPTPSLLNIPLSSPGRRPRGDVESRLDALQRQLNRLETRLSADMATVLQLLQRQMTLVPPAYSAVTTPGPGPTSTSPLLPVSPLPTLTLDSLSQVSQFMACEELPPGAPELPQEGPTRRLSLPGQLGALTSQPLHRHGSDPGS
row,SMILES,"hERG current change (%, negative = inhibition) at 1uM"
1,CCCN1CCN(S(=O)(=O)c2c(C)[nH]c(C)c2C(=O)N2CCCCC2)CC1,-0.989%
2,COc1ccc(C[C@@H]2CN3C(=NC[C@@H]3C)N2C[C@H](C)NC(=O)c2ccc(C)c(Br)c2)cc1,-56.4%
3,COc1ccccc1C(=O)Nc1ccnn1C1CCN(CCCc2ccccc2)CC1,-88.1%
4,CCN1CCN(c2nn3c(=O)c4ccccc4nc3c3ccccc23)CC1,-71.5%
5,O=C(CSc1nc2[nH]c(=O)cc(O)c2s1)Nc1cccc(Br)c1,18.8%
6,Cc1ccc(NC(=O)C(=O)NCCN2CCN(Cc3ccc([N+](=O)[O-])cc3)CC2)cc1,-53.3%
7,Cl.O=C(c1ccccc1)c1coc2ccc(O)c(CN3CCOCC3)c12,-21%
8,COc1ccc(S(=O)(=O)N(C)CC(=O)Nc2ccccc2SC)cc1Cl,11.6%
9,O=P(O)(O)C(O)C(F)(F)C(F)(F)C(F)(F)C(F)F (centres unmarked),21.8%
10,CCCOC(=O)c1ccc(NC(=O)/C=C/c2cccs2)cc1,7.88%
11,CC1CCC(NC(=O)Cn2c3c(c(-c4ccccc4Cl)cc2=O)CCC3)CC1 (centres unmarked),9.99%
12,CCC1CCCCN1CCCNC(=O)c1cn(C)c2ccc(S(=O)(=O)N(C)C3CCCCC3)cc2c1=O (centres unmarked),-2.04%
13,O=C(Nc1ccnn1C1CCN(Cc2ccccn2)CC1)c1cccc(F)c1,6.56%
14,COc1ccc(CCNC(=O)CC(c2ccccc2)c2cccc(C)c2O)cc1OC (centres unmarked),6%
15,O=[N+]([O-])c1ccc(N2CCN(c3ccccc3)CC2)cc1,9.45%
16,COC(=O)c1cc(S(=O)(=O)N2CCCCCC2)c[nH]1,12.4%
17,C1CNCCN1.COc1cc(C(O)CO)ccc1O (centres unmarked),10%
18,COc1cc2c(cc1OC)C(NC(=O)c1ccc(C)cc1)CC2=O (centres unmarked),7.58%
19,O=C(CN1CCN(C/C=C/c2ccccc2)CC1)NCc1ccccc1,-53.6%
20,COc1cccc(OC)c1C(=O)Nc1ccnn1C,-75.9%

row,SMILES,"hERG current change (%, negative = inhibition) at 1uM"
1,CCOc1cc(C(=O)NCCc2ccc(S(N)(=O)=O)cc2)cc(OCC)c1OCC,3.65%
2,CC(C)c1cccc(C(C)C)c1NC(=O)CN1C(=O)NC2(CCCCCCC2)C1=O,8.87%
3,CCc1ccc2oc(=O)cc(CN3CCN(Cc4ccccc4)CC3)c2c1,-17.6%
4,O=C(c1cncc(Br)c1)N1CCN(c2ccc([N+](=O)[O-])cc2)CC1,-62.2%
5,Cc1ccc(C)c(-n2c(SCC(=O)Nc3nonc3C)nnc2-c2ccoc2C)c1,9.3%
6,CC(C)(O)C#Cc1ccc(C(=O)NCc2ccccc2)s1,-2.9%
7,CCN(C(=O)CSc1nc(-c2cccs2)nc2ccccc12)C1CCS(=O)(=O)C1 (centres unmarked),-78.4%
8,CCN(CC)CCNC(=O)c1cn(CC)c2ccc(S(=O)(=O)N(C)C3CCCCC3)cc2c1=O,9.42%
9,CCC(=O)Nc1ccc(-c2nnc(SCC(=O)NCC3CCCO3)n2C)cc1 (centres unmarked),14.4%
10,CCOC(=O)CSc1nc2ccccc2c(=O)n1Cc1ccco1,0.785%
11,CNC(=S)Nc1cc(C(=O)N2CCCC2)ccc1N1CCCC1,2.01%
12,C=CCn1c(=N)c(C(=O)NCCCOC)cc2c(=O)n3ccccc3nc21,-22.3%
13,CCN(CC)CCNCC(=O)Nc1ccc(Cl)cc1C(=O)c1ccccc1.O=C(O)C(=O)O,-84.2%
14,COCCNC(=S)N1CCN(c2ccc(Cl)cc2)CC1,1.27%
15,COc1ccc(-n2c(CNC(=O)COc3ccc(Cl)cc3)n[nH]c2=S)cc1,16.9%
16,Cn1c(-[n+]2c(-c3ccccc3)cc(-c3ccccc3)cc2-c2ccccc2)nc2c([N+](=O)[O-])cccc21.[I-],-6.1%
17,Cc1cccn2c(=O)c3cc(C(=O)NCCN4CCOCC4)c(=N)n(CCN4CCOCC4)c3nc12,12.2%
18,COc1ccc(-c2noc(CCC(=O)NCCCN3CCC(C)CC3)n2)cc1,9.03%
19,CC1CN(CCCCOc2ccc(F)cc2)CC(C)O1.O=C(O)C(=O)O (centres unmarked),-4.39%
20,CCOC(=O)C1CCN(CC(=O)c2ccc(O)c(C)c2O)CC1,12.3%

row,SMILES,"hERG current change (%, negative = inhibition) at 1uM"
1,S=C(NN=C1C2CC3CC(C2)CC1C3)Nc1ccccc1,11.9%
2,CCCCN=C(C)C1=C(O)CSC1=O,15.8%
3,COc1ccc(SC[C@H](Cc2ccccc2)N2CCN(CCc3ccccc3)CCC2=O)cc1,-43.2%
4,O=C1CCCc2oc3c(cc(NS(=O)(=O)c4ccc5c6c(cccc46)C(=O)N5)c4ccccc43)c21,-6.54%
5,CCC(=O)N1CCN(c2nc(-c3ccc(Cl)cc3)cs2)CC1,9.84%
6,CCOC(=O)C1(CCOc2ccccc2)CCN(Cc2ccc(COC)o2)CC1,-41.9%
7,Cc1cccc(OCC(=O)Nc2ccc3c(c2)nc(CCN2CCCCC2)n3C)c1,-58.3%
8,CCOc1ccccc1N1CCN(C(=O)c2cc(-c3cc(OC)ccc3OC)nc3ccccc23)CC1,8.96%
9,CCOc1ccc(CN(C)CC(=O)c2c(N)n(Cc3ccccc3)c(=O)n(CC)c2=O)cc1OC,-82.5%
10,CN(Cc1ccccc1)S(=O)(=O)c1cc2c3c(c1)CCN3C(=O)CC2,6.98%
11,CN(Cc1nc2ccccc2c(=O)[nH]1)C(=O)c1cccc(S(=O)(=O)N2CCCCCC2)c1,4.23%
12,CSc1ccc(CN2CCN(C(=O)c3ccncc3)CC2)cc1,-0.743%
13,CC1(c2ccc([N+](=O)[O-])cc2)NC(=O)N(CC(=O)Nc2ccc(N3CCCCC3)cc2)C1=O (centres unmarked),14.8%
14,C=CCn1c(SCC(=O)C(C)(C)C)nnc1-c1cccs1,-9.56%
15,O=C(O)CCCCCCCCCCCc1ccccc1,12.7%
16,Cl.NS(=O)(=O)c1ccc(CCNCc2ccccc2OCc2ccc(F)cc2)cc1,-21.5%
17,CC(NC(=O)c1ccccc1Cl)c1ccc(-n2ccnc2)cc1 (centres unmarked),-1.53%
18,CCCCN(CCCC)CCCNC(=O)C12CN(Cc3ccccc3)CC1C(c1cccc([N+](=O)[O-])c1)=NO2 (centres unmarked),-53.1%
19,O=C(/C=C/c1ccc(Cl)cc1)N1CCN(c2ccc(Cl)cc2[N+](=O)[O-])CC1,-81.4%
